An excerpt weighted towards active compounds, which were near 12% of everything screened.
JMJD2A Tudor – qHTS Assay for Inhibitors of JMJD2A-Tudor Domain; AID 504339, 2011; AlphaScreen JMJD2A-Tudor / H3K4me3 peptide binding; Potency, µM (doses to about 114 µM), inactives show at the top dose activity change, negative = inhibition, most hits filed as inhibitors; hit rate 4.4% among 390,000; Lysine-specific demethylase 4A (Homo sapiens), O75164; also: potency is read from the fitted curve at half-maximal effect; % is scaled to controls: 0 for no effect and ±100 for the full control effect; nearly all actives have a fitted effect of over 50% in size
G9a block – qHTS Assay for Inhibitors of Histone Lysine Methyltransferase G9a | Histone-lysine N-methyltransferase EHMT2 (Homo sapiens), Q96KQ7 | G9a H3K9 monomethylation, AlphaScreen, 2 h | Potency, µM (doses to about 102 µM), inactives show top-dose activity, negative = inhibition, most hits filed as inhibitors | hit rate 8.8% among 350,000; also: potency is read from the fitted curve at half-maximal effect; % is scaled to controls: 0 for no effect and ±100 for the full control effect; nearly all actives have a fitted effect of over 75% in size
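Step 1: enzyme (final 20 nM) with compound, 15 min RT. Step 2: substrate peptide 500 nM and SAM 20 uM, 2 h RT. Step 3: anti-H3K9me1 antibody and AlphaScreen beads, 10 min, then plate read.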
PLK1 PBD block – qHTS for Inhibitors of PLK1-PDB (polo-like kinase 1 - polo-box domain): Primary Screen; Plk1 PBD binding of FITC phosphopeptide, fluorescence polarization; Potency, µM, inactives show max response, negative = inhibition, hits mostly inhibitors; hit rate 2.8% among 360,000; AID 720504, 2013; also: potency is read from the fitted curve at half-maximal effect; series mostly up to about 57 µM; % is scaled to controls: 0 for no effect and ±100 for the full control effect; nearly all actives have a fitted effect of over 65% in size
HP1b binding inh – HTS for Inhibitors of HP1-beta Chromodomain Interactions with Methylated Histone Tails. AlphaScreen HP1-beta / biotin-H3K9me3 peptide binding. Potency, µM (titrated, usually from 114 µM), for the others: at the highest dose activity change, negative = inhibition, most hits filed as inhibitors. Chromobox protein homolog 1 (Homo sapiens), P83916. AID 540317, 2011. hit rate 0.56% among 390,000; also: potency is read from the fitted curve at half-maximal effect; nearly all actives have a fitted effect of over 70% in size
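AlphaScreen: HP1-beta (50 nM) preformed 30 min with biotin-H3(1-18)K9me3 peptide (50 nM) in PBS pH 7.4, 0.01% Tween-20. Compound added for 30 min at RT, then streptavidin donor/nickel chelate acceptor beads (10 ug/mL) for 30 min.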
PI5P4K alpha inh – qHTS for Inhibitors of phosphatidylinositol 5-phosphate 4-kinase (PI5P4K). hit rate 1.2% among 330,000. max response, %. PI5P4Kalpha enzyme, ADP-Glo luminescence, 60 min; hits give low values. AID 652105, 2013; active = max response of -50% or lower; inconclusive = between -30% and -50%; inactive = -30% or higher; also: value at the top dose of about 77 µM; % is scaled to controls: 0 for no effect and ±100 for the full control effect
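Human PI5P4Kalpha with substrate in 0.038 M HEPES pH 7.4, 0.28 mM EGTA, 0.1% CHAPS, 5% DMSO; reaction started with 5 microM ATP (final), 60 min at room temperature. ADP formed read by ADP-Glo luminescence.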
BAZ2B inh – qHTS Assay for Inhibitors of BAZ2B; Bromodomain adjacent to zinc finger domain protein 2B (Homo sapiens), Q9UIF8; AlphaScreen BAZ2B-H3K14Ac peptide displacement; Potency, µM (series often up to 114 µM), for inactives: top-dose activity change, negative = inhibition, most hits filed as inhibitors; hit rate 4.4% among 360,000; AID 504333, 2011; also: potency is read from the fitted curve at half-maximal effect; % is scaled to controls: 0 for no effect and ±100 for the full control effect; nearly all actives have a fitted effect of over 60% in size
Target sequence (Q9UIF8 whole entry, looked up, the tested form may be a part): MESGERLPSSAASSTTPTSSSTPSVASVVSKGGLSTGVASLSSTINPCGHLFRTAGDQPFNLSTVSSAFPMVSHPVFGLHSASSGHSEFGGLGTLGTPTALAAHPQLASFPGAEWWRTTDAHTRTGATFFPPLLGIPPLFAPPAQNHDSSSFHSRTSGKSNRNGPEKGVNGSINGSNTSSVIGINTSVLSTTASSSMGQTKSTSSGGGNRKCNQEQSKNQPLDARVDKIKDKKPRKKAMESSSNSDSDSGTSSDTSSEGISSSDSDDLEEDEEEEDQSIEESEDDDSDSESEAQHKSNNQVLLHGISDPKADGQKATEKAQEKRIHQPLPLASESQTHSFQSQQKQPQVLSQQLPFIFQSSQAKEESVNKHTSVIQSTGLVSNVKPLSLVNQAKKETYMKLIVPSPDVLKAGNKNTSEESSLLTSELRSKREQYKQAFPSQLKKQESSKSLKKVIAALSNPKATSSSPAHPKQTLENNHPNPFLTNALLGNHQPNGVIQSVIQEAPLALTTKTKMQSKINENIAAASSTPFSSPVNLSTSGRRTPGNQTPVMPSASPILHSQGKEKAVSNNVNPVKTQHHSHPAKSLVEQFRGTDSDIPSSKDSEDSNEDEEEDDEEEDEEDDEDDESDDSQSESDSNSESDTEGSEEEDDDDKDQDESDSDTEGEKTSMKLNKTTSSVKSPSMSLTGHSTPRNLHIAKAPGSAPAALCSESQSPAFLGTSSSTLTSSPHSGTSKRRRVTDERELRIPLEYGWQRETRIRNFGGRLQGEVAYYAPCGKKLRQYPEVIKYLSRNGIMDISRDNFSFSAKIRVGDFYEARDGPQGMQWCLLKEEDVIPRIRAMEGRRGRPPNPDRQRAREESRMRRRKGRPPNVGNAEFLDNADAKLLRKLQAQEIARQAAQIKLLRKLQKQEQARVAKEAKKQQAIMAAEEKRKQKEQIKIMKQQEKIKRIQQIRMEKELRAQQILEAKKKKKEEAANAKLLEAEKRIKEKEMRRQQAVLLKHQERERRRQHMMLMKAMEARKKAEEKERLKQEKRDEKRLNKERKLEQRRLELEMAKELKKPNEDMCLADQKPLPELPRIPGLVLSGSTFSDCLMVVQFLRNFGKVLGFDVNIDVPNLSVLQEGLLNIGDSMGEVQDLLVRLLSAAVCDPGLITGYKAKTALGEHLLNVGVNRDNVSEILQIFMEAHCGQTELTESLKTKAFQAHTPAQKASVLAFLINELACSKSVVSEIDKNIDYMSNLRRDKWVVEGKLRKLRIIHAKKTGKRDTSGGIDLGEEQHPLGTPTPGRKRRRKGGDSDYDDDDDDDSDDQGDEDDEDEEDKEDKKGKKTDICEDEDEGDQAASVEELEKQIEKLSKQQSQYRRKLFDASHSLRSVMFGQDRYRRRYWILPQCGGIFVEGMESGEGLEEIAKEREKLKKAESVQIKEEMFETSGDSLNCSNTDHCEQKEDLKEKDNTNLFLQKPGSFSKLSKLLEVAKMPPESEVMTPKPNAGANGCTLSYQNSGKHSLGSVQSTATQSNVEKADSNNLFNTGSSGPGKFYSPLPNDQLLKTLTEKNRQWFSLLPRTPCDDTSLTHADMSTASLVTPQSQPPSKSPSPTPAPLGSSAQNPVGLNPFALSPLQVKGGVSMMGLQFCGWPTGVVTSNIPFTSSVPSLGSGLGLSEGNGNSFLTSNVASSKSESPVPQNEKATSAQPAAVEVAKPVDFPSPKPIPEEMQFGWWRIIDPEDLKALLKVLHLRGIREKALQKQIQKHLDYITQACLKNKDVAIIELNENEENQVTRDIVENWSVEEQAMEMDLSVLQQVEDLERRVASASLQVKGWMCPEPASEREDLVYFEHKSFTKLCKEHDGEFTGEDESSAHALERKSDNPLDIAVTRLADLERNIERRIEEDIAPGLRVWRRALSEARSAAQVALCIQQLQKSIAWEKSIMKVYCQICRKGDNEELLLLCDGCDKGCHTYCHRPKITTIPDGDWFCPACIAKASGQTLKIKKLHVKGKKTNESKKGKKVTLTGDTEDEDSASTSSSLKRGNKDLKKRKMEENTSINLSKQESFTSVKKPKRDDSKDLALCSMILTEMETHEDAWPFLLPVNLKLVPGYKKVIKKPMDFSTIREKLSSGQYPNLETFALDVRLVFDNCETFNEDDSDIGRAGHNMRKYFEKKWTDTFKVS
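AlphaScreen displacement: compounds (up to 110uM) incubated 30 min at room temperature with a preformed 50 nM BAZ2B/50 nM biotinylated H3K14Ac peptide complex in PBS pH 7.4 with Tween-20. Donor and acceptor beads at 10 ug/mL final added, 20 min light-protected before reading.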
Numbers without * were called inactive; [ ] = dose if it differs, or a comment. Unless noted, calls follow the shape of the dose curve; as a rule, active = well fitted curve in the direction sought with a large enough effect; inconclusive = small, poorly fitted or top-dose-only effect, or another doubt; inactive = no such curve, though single readings can be large; an effect the other way counts as inactive or inconclusive.

Screening CC(C)NC(=O)C1(c2ccccc2)CC1(Cl)Cl (configuration not stated) returned JMJD2A Tudor -17.5%, G9a block -7.4%, PLK1 PBD block 13.4µM*, HP1b binding inh -7.3%, PI5P4K alpha inh -1.8 and BAZ2B inh 0.8%.
Screening Cc1cccc(N2CCN(S(=O)(=O)c3ccc4c(c3)CCN4C(=O)CCC(=O)O)CC2C)c1 (configuration not stated) returned JMJD2A Tudor 56.2µM*, G9a block inconclusive, PLK1 PBD block -12.3%, HP1b binding inh inconclusive, PI5P4K alpha inh 2.7 and BAZ2B inh inconclusive.
Cc1onc(-c2ccccc2)c1C(=O)OCC(=O)Nc1ccccc1Cl was read as PLK1 PBD block 1.8% and PI5P4K alpha inh 4.4.
Screening O=C(Nc1cc(C(=O)Nc2ccc(S(=O)(=O)O)cc2S(=O)(=O)O)cc(C(=O)Nc2ccc(S(=O)(=O)O)cc2S(=O)(=O)O)c1)Nc1cc(C(=O)Nc2ccc(S(=O)(=O)O)cc2S(=O)(=O)O)cc(C(=O)Nc2ccc(S(=O)(=O)O)cc2S(=O)(=O)O)c1 returned G9a block 0.0708µM*.
`CC(C)NC(=O)C1(C)CCN1C(=O)c1ccc2c(c1)OCO2` (configuration not stated) gave PLK1 PBD block 5.3% and PI5P4K alpha inh -3.2.
`O=C(c1ccco1)N1CCCN(C(=O)c2ccco2)CC1` gave JMJD2A Tudor inconclusive, G9a block -5.0%[59 µM], PLK1 PBD block 18.9µM*, HP1b binding inh -20.1% and BAZ2B inh 1.7%.
CS(=O)(=O)NCCc1csc2nc(-c3ccccc3)nn12 was read as JMJD2A Tudor 0.0%, G9a block 2.6%[59 µM], HP1b binding inh 57.1% and BAZ2B inh 5.2%.
Screening Cc1ccc2[nH]c3c(=O)n(CC(=O)N4CCN(c5ccccc5F)CC4)ncc3c2c1 returned JMJD2A Tudor 9.4%, G9a block -5.7%[59 µM], HP1b binding inh 27.3% and BAZ2B inh 11.6%[57.1 µM].
`Cc1ccccc1S(=O)(=O)/N=C(/c1ccccc1)N1CCOCC1` gave JMJD2A Tudor 31.6µM*, PLK1 PBD block 26.7µM*, HP1b binding inh -9.3%, PI5P4K alpha inh -52.4* and BAZ2B inh -8.2%.
O=[N+]([O-])c1ccc(/C([O-])=C(/C(=S)NCc2ccco2)[n+]2ccccc2)cc1 was read as JMJD2A Tudor -32.9%, G9a block 35.5µM*, PLK1 PBD block -26.3%, HP1b binding inh -4.7%, PI5P4K alpha inh -14.1 and BAZ2B inh inconclusive.
Screening CCN1CCN(C(c2ccccc2)c2sc3nc(C)nn3c2O)CC1 (configuration not stated) returned JMJD2A Tudor -3.5%, G9a block 25.3%[12.7 µM], PLK1 PBD block 3.0%, HP1b binding inh 47.5%, PI5P4K alpha inh 2.7 and BAZ2B inh 5.9%.
Screening CSc1nsc(SC)c1NC(=O)OCc1ccccc1 returned JMJD2A Tudor -6.6%, G9a block 39.8µM*, PLK1 PBD block -15.6%, HP1b binding inh 32.5% and BAZ2B inh -0.4%.
`Cc1ccc(S(=O)(=O)N/N=C/c2ccc(O)c(O)c2)cc1[N+](=O)[O-]` gave JMJD2A Tudor inconclusive, G9a block 35.5µM*, PLK1 PBD block -21.0%, HP1b binding inh -18.1%, PI5P4K alpha inh -1.3 and BAZ2B inh -34.8%.
Cc1ccc(N2CCN(/N=C/c3cccnc3)CC2)cc1 was read as JMJD2A Tudor inconclusive, G9a block inconclusive, PLK1 PBD block -20.6%, HP1b binding inh -12.3%, PI5P4K alpha inh 5.9 and BAZ2B inh inconclusive.

Bioassay records from PubChem BioAssay.
